High-throughput results: PubChem, National Center for Advancing Translational Sciences (NCATS)
Shown are actives, neighbours in structure and some others; about 2% of the full set was active somewhere.
aSyn yeast inh = qHTS of alpha-syn Inhibitors. actives 0.14% (n = 370,000). Potency, µM (doses to about 46.1 µM), for inactives: at the top dose growth rescue (activation), actives largely listed as activators. Yeast expressing alpha-synuclein, growth rescue, BacTiter-Glo, 24 h; also: potency is read from the fitted curve at half-maximal effect; % of control where 0% means no effect; nearly all actives have a fitted effect of over 65% in size
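Readout is rescue of growth in alpha-synuclein-expressing yeast, so inhibitors of toxicity appear as activators. Growth after 24 hr at 30 deg C in galactose medium is quantified by luminescence.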
Abeta yeast res = qHTS for compounds that reverse cellular toxicity of Amyloid beta (A-beta) peptide in yeast: Primary Screen; yeast expressing A-beta42, growth rescue, OD600, 48 h; response scale: 0% DMSO, 100% iron-clioquinol control; Potency, µM (series often up to 46.1 µM), actives largely listed as activators; actives 0.063% (n = 410,000); AID 1347071, 2019; also: potency is read from the fitted curve at half-maximal effect; nearly all actives have a fitted effect of over 55% in size
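Yeast A-beta toxicity model in growth medium with pinned compounds, 48 h at 30 C; growth read as absorbance at 600 nm. Normalized to FeCl3/clioquinol equimolar mix (positive) and DMSO (negative).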
FUS suppressor = qHTS for Suppressors of FUS Proteinopathy: Primary screen using FUS-linked yeast assay | S. cerevisiae FUS-expressing, growth rescue, OD600, 24 h | AID 1347120, 2019 | Potency, µM (titrated, usually from 76.6 µM), actives largely listed as activators | actives 0.24% (n = 390,000);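 also: potency is read from the fitted curve at half-maximal effect; plate controls were DMSO vehicle for no effect and reference control for full effect; nearly all actives have a fitted effect of over 55% in size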
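Toxicity suppression screen in FUS-yeast. Cells induced with 2% galactose, starting OD 0.005, treated 24hr at 30C with compounds at multiple final concentrations; growth by OD600.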
LDHA inh = qHTS assay for inhibitors of human lactate dehydrogenase | L-lactate dehydrogenase A chain (Homo sapiens), P00338 | purified LDHA, NADH/diaphorase-resazurin fluorescence; active compounds read low | activity change, % (values are at about 110 or 230 µM) | actives 0.15% (n = 480,000) | AID 1347041, 2019; in the data active = activity change below about -30%; inconclusive = mostly about -25% to -30%;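 also: plate controls were DMSO wells for no effect and wells without enzyme for full effect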
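Resorufin fluorescence (ex540/em590), read at 0 and 20 min after diaphorase/resazurin addition, reports the NADH left after a 5 min room-temperature reaction of 2 nM human LDH5 with 0.06 mM NADH and 0.2 mM pyruvate.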
mIDH1 inhibitor = qHTS for Inhibitors of mutant isocitrate dehydrogenase 1 (IDH1): qHTS; actives 0.093% (n = 390,000); Potency, µM (titrated, usually from 76.6 µM), inactives show at the top dose activity change, negative = inhibition, hits mostly inhibitors; IDH1-R132H enzyme, NADPH consumption, diaphorase/resazurin fluorescence; AID 602179, 2012; also: potency is read from the fitted curve at half-maximal effect; % is scaled to controls: 0 for no effect and ±100 for the full control effect; nearly all actives have a fitted effect of over 65% in size
Target sequence (O75874 whole entry R132H, stated change not applied): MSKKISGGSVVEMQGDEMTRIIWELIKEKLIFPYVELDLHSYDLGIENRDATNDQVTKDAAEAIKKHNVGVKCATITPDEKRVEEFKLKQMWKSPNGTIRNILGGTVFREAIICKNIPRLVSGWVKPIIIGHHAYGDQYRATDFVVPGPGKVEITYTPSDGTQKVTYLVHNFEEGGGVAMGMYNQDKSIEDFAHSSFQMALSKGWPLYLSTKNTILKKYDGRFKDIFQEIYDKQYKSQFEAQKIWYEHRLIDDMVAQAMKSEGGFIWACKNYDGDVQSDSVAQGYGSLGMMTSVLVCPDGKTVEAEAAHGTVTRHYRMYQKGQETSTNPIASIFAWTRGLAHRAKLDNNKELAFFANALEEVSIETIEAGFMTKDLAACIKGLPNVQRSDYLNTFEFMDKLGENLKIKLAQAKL
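IDH1-R132H (0.5 ug/mL) preincubated 30 min with compound, then NADPH (0.016 mM) and alpha-KG (2 mM) added; 80 min at RT, pH 7.5. Remaining NADPH coupled via diaphorase/resazurin to fluorescence (540/590 nm); concentration-response curves normalized to no-enzyme control.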
TDP43 rescue = qHTS of TDP-43 Inhibitors. TDP-43 expressing yeast growth rescue, BacTiter-Glo, 24 h. Potency, µM (doses to about 46.1 µM), for the others: top-dose growth rescue (activation), usual class: activators. actives 1.8% (n = 410,000); also: potency is read from the fitted curve at half-maximal effect; % of control where 0% means no effect; nearly all actives have a fitted effect of over 50% in size
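Cell-based yeast growth screen: TDP-43 expression induced in galactose, inoculum OD600=0.02 after raffinose pregrowth to mid-log. Read-out BacTiter-Glo luminescence at 24 hr, 30 deg C; inhibition of toxicity seen as signal increase.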
Numbers without * were called inactive; i = inactive; ? = inconclusive; . = no result given. Unless noted, calls follow the shape of the dose curve; as a rule, active = well fitted curve in the direction sought with a large enough effect; inconclusive = small, poorly fitted or top-dose-only effect, or another doubt; inactive = no such curve, though single readings can be large; an effect the other way counts as inactive or inconclusive.

SMILES	aSyn yeast inh	Abeta yeast res	FUS suppressor	LDHA inh	mIDH1 inhibitor	TDP43 rescue
Fc1cccc(Cc2c(-c3ccccc3)nc3c4ccccc4ccn23)c1	-5%	i	i	-2	.	14µM*
O=S(=O)(NCCc1csc2nc(-c3ccccc3)nn12)c1cc(F)ccc1F	.	?	i	-1	4%	22µM*
O=C(COC(=O)c1c2ccccc2cc2ccccc12)NCC(F)(F)F	18%	i	.	-8	-4%	16µM*
COC(=O)C1CCN(C(=O)c2cc(-c3ccc(Cl)s3)nc3ccccc23)CC1	?	i	?	-2	-3%	35µM*
O=C(O)c1cc(-c2ccco2)nc2c(Cl)cccc12	.	.	.	-2	.	.
COc1cc(N/N=C(\C)c2ccc(O)c(C)c2)nc(-c2ccccc2)n1	-7%	i	i	-2	-8%	3%
CCOC(=O)/C=C1\SCC(=O)N1CCOc1cccc(Br)c1	0%	i	i	4	6%	16µM*
O=C(/C=C/c1ccc(F)cc1)c1ccc(-c2ccccc2)cc1	.	.	.	3	.	.
COCCNc1nc(C)cc(-c2cc(-c3ccc(Cl)cc3)on2)n1	3%	i	i	-3	10%	?
O=[N+]([O-])c1ccc(O)c(/C=N/Nc2nn[nH]n2)c1	-34%	i	i	-46*	8%	15%
Nc1ncc2c(n1)CC(c1ccco1)CC2=O (configuration not stated)	1%	i	i	6	11%	14µM*
CCOC(=O)Nc1ccc(S(=O)(=O)Nc2cccc(F)c2)cc1	.	.	.	10	.	.
COc1ccc(C2=CC(=O)OC3(CCCC3)O2)cc1	0%	i	i	0	1%	16µM*
COC(=O)c1cn(NC(=O)c2cnccn2)c(=O)c2ccccc12	22µM*	i	i	2	-7%	?
CCOc1ccccc1CNC(=O)c1ccc(Sc2ccc(Cl)cc2)c(NC(C)=O)c1	4%	i	.	-2	2%	13µM*
CN(CCc1noc(C(=O)NCc2ccc(F)cc2)n1)C(=O)Nc1cccc(Br)c1	.	.	.	-5	.	.
COc1cc(NC(=O)CN(c2cc(C)cc(C)c2)S(=O)(=O)c2c(C)[nH]c(=O)[nH]c2=O)cc(OC)c1	2%	i	i	-2	12%	-12%
O=C1CCCC2=C1C(c1cccs1)Nc1ccc3ncccc3c12 (configuration not stated)	2%	i	i	0	4%	-9%
Clc1ccc(C2=NNC(=NCc3ccccc3)SC2)cc1	4%	i	i	-5	0%	21%
COc1ccc(/C=C/C(=O)c2cc3ccccc3o2)cc1OC	.	.	.	8	.	.
CC1(C(=O)Nc2ccc3c(c2)OCCO3)CN(S(C)(=O)=O)CC(=O)N1CC(F)(F)F (configuration not stated)	-5%	i	i	6	.	0%
Cc1cc2n(n1)C(c1c[nH]c3ccccc13)Nc1ccccc1-2 (configuration not stated)	-33%	i	.	2	6%	7.9µM*
COc1ccc(C(=S)N2CCN(C)CC2)cc1Br	2%	i	i	0	2%	5%
O=C(CCc1nc2cccnc2n1Cc1cccs1)Nc1cccc(C(F)(F)F)c1	.	?	i	5	-12%	25µM*
CC(=O)N1CCc2c(sc3c2c(=O)n(CCc2ccccc2)c(=O)n3Cc2ccc(Cl)cc2)C1	.	i	?	1	5%	32µM*
SMILES	aSyn yeast inh	Abeta yeast res	FUS suppressor	LDHA inh	mIDH1 inhibitor	TDP43 rescue
Cc1ccc(S(=O)(=O)N2CCN(Cn3ncc4ccccc4c3=O)CC2)cc1	.	.	.	-5	.	.
Cc1ccc2nsnc2c1S(=O)(=O)N1CCN(C(=O)C2CCCO2)CC1 (configuration not stated)	22µM*	i	i	-3	12%	?
Cc1[nH]c2ccc(C(=O)N3CCN(c4ccccc4F)CC3)cc2c1C	.	i	?	-4	-4%	22µM*
O=C1CC(O)(C(F)(F)F)Oc2c1ccc1ccccc21 (configuration not stated)	13µM*	i	i	6	0%	14%
CC1(C)CC(=O)c2c(O)cc(OCC(=O)NCCc3ccc(S(N)(=O)=O)cc3)cc2O1	2%	i	i	6	-2%	3%
O=C(COc1ccc(Cl)cc1)NCCSCc1ccccc1Cl	2%	i	i	4	1%	25µM*
Cc1cc(C)c2c(C)c(C(=O)NCC(c3ccco3)N3CCCC3)oc2c1 (configuration not stated)	.	.	.	2	.	.
O=C(NCCNc1ccc([N+](=O)[O-])cc1C(F)(F)F)c1cccc(F)c1	-4%	?	.	1	1%	?
CCc1ccc(CN(C)C(=O)CCc2nc3ccccc3n(-c3ccc(OC)cc3)c2=O)cc1	20%	i	?	4	-9%	18µM*
Cc1cc(/C=C(\C#N)C(=O)NCc2ccccc2)cc(C)c1O	1%	i	i	-7	-1%	-4%
O=C(Cc1c(F)cccc1Cl)c1ccc(O)cc1O	-2%	i	i	-1	10%	16µM*
CCN1CCN(c2cc(C)c3cc(NC(=O)CC4CCCCC4)ccc3n2)CC1	.	.	.	0	.	.
N#CCC(=O)N1CC2(CC(c3cccc(NC(=O)COc4ccc(Cl)cc4)c3)=NO2)C[C@@H]1C(N)=O (some centres not stated)	2%	i	i	-1	-15%	1%
CCOC(=O)Cc1csc(NC(=O)COc2ccc(C)cc2)n1	-10%	?	i	5	12%	11µM*
O=c1oc2ccccc2cc1-c1csc(NN=C2CCCCC2)n1	3%	i	13µM*	3	4%	-10%
CCN1CCN(CC(=O)Nc2c(OC)cccc2OC)CC1	1%	i	i	-31*	2%	-15%
C[n+]1cnc(-c2ccccc2)cc1-c1ccccc1	-3%	i	i	-49*	-1%	3%
Cc1nn(Cc2ccc(F)cc2)c(C)c1NC(=O)c1cnn2c1NC(c1cccs1)CC2C(F)(F)F (configuration not stated)	0%	i	28µM*	-2	2%	-2%
CCOc1ccc(-c2nnc3ccc(SCC(=O)N4CCCCC4)nn23)cc1	1%	i	i	3	5%	14%
